Among the data in PubChem BioAssay (NCI) are growth values, retold here.

The structures appear in SMILES notation. The panel holds about 83,000 compounds, 20% with a hit somewhere; the sample as a whole holds those more often.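 Percent growth is the endpoint: 0 to 100 indicates growth inhibition (40 means 60% inhibition), 0 means no net growth, and negative values indicate cell death.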 A number with no mark means an inactive call. Activity calls are given as the source filed them. How the source made its calls: active means growth percent below 10; inactive means the rest.

This assay deals with HCC-2998 colon. Description: NCI-60 one-dose screen, 48 h (100 = growth as untreated, 0 = no growth, -100 = all killed). To be noted: 10 µM unless noted.
In the case of `CN1CCN(Cc2ccc(NC(=O)c3cncc(C#Cc4cnc5ccc(OCC6(C)COC6)nn45)c3)cc2C(F)(F)F)CC1`, the growth is -89.6% (active). As to `CC(=O)c1cc(C(=O)c2ccc(Br)cc2)n2cc(C)cc(C)c12`, the growth was 82.6%.

Turning to `COC(=O)C[Se]C(=O)Cc1c(C)n(C(=O)c2ccc(Cl)cc2)c2ccc(OC)cc12`, the growth is 58.3%. Under `N#Cc1cccc(CN2CCC3=C(C2)C(=O)N(Cc2ccc(Cl)cc2)C2=NCCCN23)c1` stands 24.5%; under `C=CCn1c(SCC(=O)Nc2ccc(C(=O)/C=C/c3ccc(C)cc3)cc2)nnc1-c1c[nH]c2ccccc12`, 102%; under `CCCn1cnc2c(c1=N)C(c1ccc(OC)cc1)c1sc3c(CC)cccc3c1O2` (stereo not drawn), 19.2%. Under `Cc1ccc(-c2cc3nc(C(Cl)Cl)nc(C)n3n2)cc1` stands 115%; under `CCOC(=O)C(=O)CC(=O)N1C(=S)NC(=O)C1CC(C)C` (stereo not drawn), 97.8%; under `COc1ccc(-c2nc(C(Cl)Cl)nc3cc(-c4ccccc4)nn23)cc1`, -37.8% (active).

`CNC(=O)c1cc(-c2ccc(NS(=O)(=O)c3ccc(C)cc3)cc2)nc2cccnc12`: the growth was 108%. Turning to `NC(N)=Nc1ccc(Oc2cccc(Nc3ccc(Cl)c(C(F)(F)F)c3)c2)cn1`, the growth is -86.1% (active).

`CCN1CCN(Cc2ccc(C(=O)Nc3ccc(C)c(Oc4ccc(-c5[nH]nc6ncnc(N)c56)cc4)c3)cc2C(F)(F)F)CC1`: the growth was 117%.

As to `COc1ccc(NC(=O)Nc2ccc3c(ccn3C(=O)c3cccc(F)c3)c2)cc1`, the growth is 86.8%. Under `CCn1c(SCC(=O)Nc2cccc(C(=O)/C=C/c3ccccc3Cl)c2)nc2ccccc2c1=O` stands 91%; under `COc1ccc(-c2nn(-c3ccc(S(C)(=O)=O)cc3)cc2/C=N/O)cc1`, 115%; under `NC(N)=Nc1ccc(Oc2ccc(Nc3ccc(Cl)c(C(F)(F)F)c3)cc2)cc1`, 1.24% (active). Under `COc1ccc(NC(=O)CSc2nnc(-c3ccc4nc(-c5ccc(OC)c(OC)c5)[nH]c4c3)o2)cc1OC` stands 111%. Take `Cc1ccc(-n2c(/C=C3\C(=O)Nc4ccccc43)ccc2CO)cc1`: the growth is 95.7%. Under `O=C(NNc1nc2cc(F)ccc2n2c(CO)ccc12)c1cnccn1` stands 44.5%; under `Nc1ccccc1NC(=O)c1ccc(NC(=O)C/C=C/c2cccnc2)cn1`, 9.51% (active); under `Cn1ccnc1C(=O)/C=C/c1ccc(CNC(=O)c2c(F)c(F)c(F)c(F)c2F)cc1`, 90.7%.

`C#C[C@]1(O)CC[C@H]2[C@@H]3CC=C4c5sc(-c6cccc(O)c6)nc5CC[C@]4(C)[C@H]3CC[C@@]21C`: the growth is -24.8% (active). Under `COc1cc2c(cc1OC)C(Sc1ccc(F)cc1)c1c(nc(N)c(C#N)c1N)O2` (stereo not drawn) stands -86.1% (active); under `N#Cc1cn(Cc2ccc(Cl)cc2Cl)c(C(=O)c2ccc(Br)cc2)c1N`, 108%; under `O=C(O)c1ccc(-n2cc(CNc3cc(F)c(F)c(F)c3)c(-c3cccc(F)c3)n2)cc1`, 87.5%. Under `CCc1cccc(NC(=O)CNc2cc(S(=O)(=O)N(C)C)cc(C)c2C)c1` stands 123%. Consider `COc1ccc2c(c1)c(-c1cc(N)n3nc(-c4cn(C)c5ccc(OC)cc45)cc3n1)cn2C`, for which the growth is 114%. Turning to `C=C(C=O)[C@@H]1CC[C@]2(COC(C)=O)CC[C@]3(C)C(CC[C@@H]4[C@@]5(C)CC[C@H](OC(C)=O)C(C)(C)[C@@H]5CC[C@]43C)[C@@H]12` (stereo partly drawn), the growth is -63% (active). Under `COc1ccc(-c2nc3ccc(-c4nnc(SCC(=O)Nc5ccc(C(=O)/C=C/c6ccc(Cl)cc6)cc5)o4)cc3[nH]2)cc1` stands 115%. Take `COc1ccc(/C=C(\C#N)C(=O)N2c3ccccc3Sc3ccc(SC)cc32)cc1F`: the growth is 90.5%.

As to `O=C(CNc1nc(-c2cccc([N+](=O)[O-])c2)cs1)Nc1cccc(Cl)c1`, the growth is 115%. Under `CC1(C)CC[C@]23CC[C@]4(C)[C@H](CC[C@@H]5[C@@]6(C)CCCN(CO)C(C)(C)[C@@H]6CC[C@]54C)[C@H]2[C@H]1OC3` stands 3.53% (active); under `C=C(C=O)[C@@H]1CC[C@]2(C)[C@H](CC=C3[C@H]4[C@@H](C)[C@H](C)CC[C@]4(C(=O)OC)CC[C@]32C)[C@@]1(C)CCC#N`, -48.8% (active).

On to `CN(C)C(=O)c1cc(-c2ccc3ncnc(NCc4ccccc4)c3c2)cnc1N`, for which the growth was 102%. Under `O=S(=O)(NCCCNc1nccc(-c2[nH]c(-c3ccccc3)nc2-c2ccc(Cl)c(O)c2)n1)c1cccc2ccccc12` stands 70%. Under `Nc1ccccc1NC(=O)c1ccc(NC(=O)C/C=C/c2cccnc2)cc1` stands 9.69% (active); under `COc1cc(-c2nc(SCCC(C)C)nc(NNC(=O)c3ccncc3)c2C#N)cc(OC)c1OC`, 92.1%. Under `O=C(NNc1nc2cc(F)c(F)cc2n2cccc12)c1cnccn1` stands 40.9%.
